# The campaign covered roughly 69,000 compounds. About 8,600 (12%) showed an effect of 50% or more. The entries come from a sample that favours strong results as a whole.
# System: Plasmodium berghei
# Assay: Screen against P. berghei liver stage (PbLuc), transformed with Luciferase, at 10uM
# Assay type: functional, HepG2
# Settings: tested at 10 uM
row,Structure (SMILES),INHIBITION
1,Cc1cc(C)c(OCC(=O)NS(=O)(=O)c2c(C)noc2C)c(C)c1,55.1%
2,Cc1ccc(CN2CCC3(CC2)CC(c2cccnc2)C(=O)N3C)o1 (stereo not drawn),55.4%
3,COCCNc1cc(-c2ccccc2C(=O)O)c2cc[nH]c2n1,30.3%
4,CO[C@H]1CN(C(=O)c2cccnc2)[C@@H]2CCCO[C@H]12,-14.7%
5,COCc1nn(C(C)C)c2c1CCN(Cc1ccoc1)C2,-76.7%
6,CCc1nc(CN2CC[C@@](O)(CCOC)[C@H](C)C2)cs1,0.868%
7,CC1(C)O[C@@](C)([C@H]2CC3(CCN(c4ncccn4)CC3)CO2)CC[C@@H]1O,32.7%
8,CCN1CCN(C2CCN(Cc3nc(C4CC4)no3)CC2)C1=O,33.8%
9,Cn1cc(NC(=O)c2cccc(Cl)c2)c(=O)n(C)c1=O,56.1%
10,CN(C)C(=O)COc1ccccc1CNC1CCc2ncnn2C1 (stereo not drawn),33.6%
11,Cc1cnc(C)c(-c2cc(O)c3c(c2)CN(c2nccs2)CCO3)n1,28.5%
12,CCn1cnnc1CNC(=O)N1CCC(O)CC1,17.4%
13,CCOCn1cc(NC(=O)C2CCN(S(C)(=O)=O)CC2)cn1,38.2%
14,c1csc(-c2noc(CCCN3CCCC3Cn3cncn3)n2)c1 (stereo not drawn),-9.76%
15,Cc1cc(=O)n2nc(Oc3ccc(F)c(F)c3)sc2n1,42.5%
16,COc1ccc(C(=O)N2Cc3cc(C)ccc3OCC2CN(C)C)cc1 (stereo not drawn),66.5%
17,COc1ccc(CN(C)C(=O)CSc2nnc(N)s2)c(OC)c1OC,18.9%
18,CNC(=O)CN1CC[C@H]2CN(C(=O)c3ccc(C)cc3)C[C@H]2C1,-99.2%
19,NC(=O)c1c(NC(=O)CCC(=O)O)sc2c1CCc1ccccc1-2,-13%
20,CCCN1CCN(Cc2cccc(OCC(N)=O)c2)[C@H]2CS(=O)(=O)C[C@H]21,36.8%
21,Cc1cc(C2CCCN2C(=O)c2cnn(C)c2)on1 (stereo not drawn),0.8%
22,c1snnc1CN1C[C@H]2CCC[C@@H](CN3CCOCC3)[C@H]2C1,-41.8%

row,Structure (SMILES),INHIBITION
1,COc1cc(N2C[C@H]3CCC[C@@H](CN4CCOCC4)[C@H]3C2)ncn1,73%
2,OC1CCN([C@@H]2CCN(c3nc(-c4ccccc4)no3)C[C@H]2O)CC1,69.8%
3,CCS(=O)(=O)N1C[C@@H](c2ccccc2)[C@@]2(CCNC2=O)C1,48.4%
4,CN(C)C(=O)CN1C(=O)CCC12CCN(Cc1ccsc1)CC2,17.4%
5,CN(C(=O)c1ccncc1)c1nnc(C2CCOC2)s1 (stereo not drawn),1.25%
6,COCCC(=O)N1CCCC1c1nccnc1Nc1ncccn1 (stereo not drawn),33.7%
7,Cc1cccc(CN2CCc3c(CNC(=O)CC#N)nn(C)c3C2)n1,44.2%
8,Cc1cccc(CN2CCc3ncnc(NC4CCC4)c3CC2)n1,-24.8%
9,Cc1cccc(COc2ccc(C(C)NC(=O)CNC(N)=O)cc2)c1 (stereo not drawn),40.7%
10,O=C(Cc1c(F)cccc1Cl)N1CCC(Nc2cccnn2)CC1,-8.225%
11,CCOCc1ccccc1NC(=O)NCC(C)(O)c1ccsc1 (stereo not drawn),11%
12,Cc1ccc(CN2CCC3(CC(C(=O)NC4CCC4)=NO3)C2)o1 (stereo not drawn),56.7%
13,COc1cc(CN2CCCC2)ccc1Oc1ccc2c(c1)CC(CN)O2 (stereo not drawn),69%
14,CN(C)CC(=O)N1C[C@@H]2CC[C@H](Oc3ccccc3)[C@@H]2C1,-21.4%
15,CCNCCC(Cc1ccccc1)c1ccco1 (stereo not drawn),31.2%
16,CCc1ncc2c(n1)CN(Cc1ncc(C(C)(C)C)o1)CC2,20%
17,Cc1cc(C)n(CC2CCCN2CCCS(C)(=O)=O)n1 (stereo not drawn),3.5625%
18,Cc1cnn(C2CN(CC(=O)NCC(C)C)C2)c1,16.9%
19,c1cc(-c2cncc(C3CCNCC3)n2)n[nH]1,35%
20,Cc1nnc(SCCCNC(=O)c2ccc3c(c2)OCO3)s1,33.4%
21,Cc1ccc(OCC(C)NS(=O)(=O)N(C)C)cc1 (stereo not drawn),51.5%
22,CC(C)c1cc(N2CCC(N)CC2)n2nccc2n1,-6.53%

row,Structure (SMILES),INHIBITION
1,Fc1ccc2[nH]c3c(c2c1)CCN1C(c2ccncc2)N2CCC31CC2 (stereo not drawn),-62.4%
2,CN(Cc1ccsc1)C(=O)c1cccc(S(=O)(=O)NCC2CCCO2)c1 (stereo not drawn),23.4%
3,COCCN1C[C@@H]2CN(c3cc(OC)ncn3)CCC[C@]2(C(=O)O)C1,57.1%
4,CN1C(=O)C2(CCN(C(=O)c3ccccc3)CC2)c2cc(F)ccc21,39.4%
5,O=C(NCCc1cccs1)[C@H]1CO[C@H]2CCN(C3CCC3)C[C@H]2C1,62%
6,CN(C)C(=O)CN1CCC2(COCc3cnc(N4CCOCC4)nc32)C1 (stereo not drawn),19.4%
7,Cc1cccc2c(=O)c(C(=O)N3CCCC4(CN(C)C(=O)O4)C3)c[nH]c12 (stereo not drawn),60.1%
8,CCCN(CC(=O)N(C)C)C(=O)c1ccc(-c2nc(C)cs2)cc1,18.9%
9,CNc1cc(CCNC(=O)C2CCCC2)nc(-c2ccccn2)n1,-9.34%
10,Cc1cnc(C(=O)N(CCN(C)C)Cc2ccc(Cl)cc2)cn1,12.2%
11,CCCc1nc(CN(CC)Cc2ccc(O)c(C(=O)O)c2)no1,14.3%
12,CCCOc1ccc(C2SCC(=O)Nc3c2c(=O)[nH]n3C(C)C)cc1 (stereo not drawn),15.1%
13,CC(=O)N(CCc1nc(-c2cc(C(N)=O)oc2C)cs1)C(C)C,74%
14,Cc1noc(C)c1CN(C)C(=O)CCn1c(=O)n(C)c2ccccc21,-6.61%
15,Cc1nc(COC[C@H]2CC[C@H]3[C@H](CCN3c3ncccn3)O2)cs1,42.7%
16,CC(=O)N1CCCCC12CCCN(Cc1ccco1)C2 (stereo not drawn),28.4%
17,COCC(C)N(C)C(=O)NC1CCN(c2ncccn2)CC1 (stereo not drawn),52.2%
18,COc1cc2c(cc1CNC(Cc1cccs1)c1nccs1)OCCO2 (stereo not drawn),36.9%
19,Cc1ccc(N2CCCC(c3[nH]ncc3-c3ccccc3)C2)nn1 (stereo not drawn),56.2%
20,COCC1CN(Cc2ccncc2)Cc2nn(C)cc21 (stereo not drawn),-5.05%
21,O=C(N1CCCC1)N1CCC(Nc2ccncn2)CC1,34.1%
22,CN1C[C@H](c2ccccc2)[C@H]2CN(C(=O)Cc3cccc(O)c3)CC[C@H]21,43.7%

row,Structure (SMILES),INHIBITION
1,CC(O)(CNC(=O)c1c(F)cccc1Cl)C1CC1 (stereo not drawn),9.79%
2,N#Cc1ccc(NCC(O)c2ccco2)c(C(F)(F)F)c1 (stereo not drawn),25.7%
3,Cc1c(CNC(=O)NCc2cccc(-n3cncn3)c2)cnn1C,-40.4%
4,Fc1ccc(CN2CCC(c3noc(-c4cnccn4)n3)CC2)cc1F,18.3%
5,O=C1NC2(Cc3ccccc31)CN(CC1CCNCC1)C2,26.7%
6,COCCN1CCC12CCN(C(=O)c1ccc(C)nc1)C2 (stereo not drawn),54.8%
7,Cc1nc(CCC(N)=O)cc(C2CCNCC2)n1,-10.8%
8,c1ccc(N2CCN(Cc3cnc(C4CCCCO4)nc3)CC2)nc1 (stereo not drawn),51.7%
9,CCN(CC)Cc1cc(=O)n2c(n1)CN(C(=O)c1ccc[nH]1)CCC2,58.4%
10,N#Cc1ccccc1OCCN1CCCCC1Cn1cncn1 (stereo not drawn),6.56%
11,CC1CN(C)CCN1C(=O)COc1cccc(Oc2ccccn2)c1 (stereo not drawn),61.2%
12,COC(=O)CC1CCN(C(=O)c2ccccc2-n2nnnc2C)CC1,9.57%
13,CC(=O)N(Cc1ncc(C)o1)C1CCN(Cc2ccon2)C1 (stereo not drawn),3.73%
14,COc1cccc(NC(=O)Cn2cc(-c3ccccc3)ncc2=O)c1,28.2%
15,Cc1cnn(C2CN(Cc3nc(-c4ccccc4C)no3)C2)c1,89.5%
16,Cc1noc([C@@H](C)NCc2cccc(Cl)c2)c1C(=O)O,48.2%
17,CN1CCN(Cc2ccccc2CNC(=O)c2cc(Br)ccc2F)CC1,59.3%
18,CCOc1ncccc1NC(=O)NC1CCCN(c2ncccn2)C1 (stereo not drawn),30.8%
19,Cc1ccc(N2CCCC(N(C)Cc3nc(C)c(C)o3)C2)nn1 (stereo not drawn),40.9%
20,O=C(CCc1nc2cccnc2[nH]1)NCc1ccncc1,-0.532%
21,O=C(C1CC1)N1CC2(CCNCC2)c2cc(F)ccc21,-12.2%
22,Cc1nnc(NC(=O)NCc2ccc(N3CCNC(=O)C3)cc2)s1,14.7%

row,Structure (SMILES),INHIBITION
1,COCCN1CCC2(CCC1=O)CN(C1CCOCC1)CCN2C (stereo not drawn),17.8%
2,COCCN1CCO[C@H]2CN(Cc3cc[nH]n3)C[C@H]21,40.3%
3,CN(C)Cc1nc(C2(NC(=O)Nc3cccc(F)c3)CCCC2)no1,38.2%
4,COc1cccc(N2CCN(Cc3ncc[nH]3)CC2=O)c1,-26.5%
5,CC(=O)N1CCC(c2cnc(NC3CCOCC3)cn2)CC1,-20.6%
6,Cc1noc(C)c1S(=O)(=O)N1CCC(Oc2ccccn2)CC1,45.7%
7,CC(C)C1SCC(=O)Nc2c1cnn2-c1ccc(F)cc1 (stereo not drawn),8.99%
8,COCCN1CCC2(CC1)CN(C(=O)N(C)C)c1ccc(C)cc12,26.2%
9,CNc1nccnc1C1CN(Cc2ccc(OCC(=O)O)cc2)CCO1 (stereo not drawn),26.7%
10,Cc1nn(C2CCCC2)c2nc(C(C)(C)CN3CCN(C)CC3)[nH]c12,49.4%
11,CC(NCc1ccc(OCC(N)=O)cc1)c1ccc(Cl)c(Cl)c1 (stereo not drawn),-6.91%
12,CCc1cnc(CN(C(C)=O)C2CCN(Cc3nccn3C)C2)o1 (stereo not drawn),-6.865%
13,CN(CCOc1cccc(S(C)(=O)=O)c1)CC(F)F,31.1%
14,CC(C)NC(=O)[C@H]1C[C@H]2CN(C(=O)NC(C)C)C[C@@H]1O2,24%
15,O=C1COC2(CCN(c3ncccn3)CC2)CN1c1ccsc1,26.5%
16,CCO[C@@H]1CO[C@@]2(CCCN(Cc3scnc3C)C2)C1,5.14%
17,Cn1nccc1C(=O)N1CCCN(CCCc2ccccc2)CC1,-16.8%
18,COc1ccc2c(ccn2CC(=O)NC[C@@H]2CCCN3CCCC[C@H]23)c1,54.8%
19,CC(C)n1cc(CN2CCCN(C(=O)c3ccco3)CC2)cn1,25.1%
20,CC(C)CN1CCN(C(=O)NCc2cccnc2-n2cccn2)CC1,11%

# — ChEMBL document CHEMBL4513216, “Probing the Open Global Health Chemical Diversity Library for Multistage-Active Starting Points for Next-Generation Antimalarials” (ACS Infect Dis, 2020)
